Results on 16 compounds are retold here after the supplement of paper PMC10127200.

Test in all cases: Euclidean distance of Cell Painting phenotypic profile (signed KS, 77 features) to DMSO centroid (dimensionless distance); 5 or 10 uM (library dependent); higher = stronger phenotypic change vs DMSO (phenoactivity)
Holding throughout (details): 48 h

In assay [1] the test system is 786-O. In outline:
(§1)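 At 10 or 5 uM, as set by the library, and 0.1% DMSO final, compounds were applied for 48 h to five cancer lines and one healthy fibroblast line. Stained cells were imaged confocally at 20X in 9 fields per well, and Harmony extracted 77 features scored as signed Kolmogorov-Smirnov statistics against vehicle wells on the same plate. Profiles underwent plate-position correction, correlation weighting and replicate averaging at the top dose. Phenoactivity is the Euclidean distance from each such profile to the median vehicle profile.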

Assay [2] concerns A549. In outline:
as §1

In assay [3] the test system is FB. In short, it runs like this: as §1
The subject of assay [4] is HEPG2. In outline:
as §1

For assay [5], the system named is OVCAR4. In outline: as §1
The subject of assay [6] is DU145. In outline:
as §1

Structures can show the parent of a compound that is named as a salt.

Turning to `CC(C)(C)[C@@H]1NC(=O)O[C@@H]2CCC[C@H]2OC/C=C/C(F)(F)c2nc3ccccc3nc2O[C@@H]2C[C@@H](C(=O)N[C@]3(C(=O)NS(=O)(=O)C4(C)CC4)C[C@H]3C(F)F)N(C2)C1=O` [Glecaprevir], the Euclidean distance in assay [1] worked out at 1.01; in assay [2], 1.22; in assay [3] it was 0.806; in assay [4] it was 0.687; in assay [5], 0.812.

Turning to `Nc1nc(N)c2nc(-c3ccccc3)c(N)nc2n1` [Triamterene], the Euclidean distance in assay [1] came to 1.01; in assay [2], 2.17; in assay [3], 1.13; in assay [4], 1.45; in assay [5], 1.29.

Regarding `COC(=O)CCc1ccc(OCC(O)CNC(C)C)cc1` (stereo not given) [Esmolol HCl], the Euclidean distance in assay [1] was 0.978; in assay [2] it was 0.415; in assay [3] it was 0.525; in assay [4], 0.386; in assay [5] it was 1.12.

Turning to `C[C@@H]1C[C@H]2[C@@H]3CCC4=CC(=O)C=C[C@]4(C)[C@@]3(Cl)[C@@H](O)C[C@]2(C)[C@@]1(OC(=O)c1ccco1)C(=O)CCl` [Mometasone furoate], the Euclidean distance came to 2.05 in assay [1]; 1.97 in assay [2]; 1.79 in assay [3]; 0.88 in assay [4]; 2.18 in assay [5].

On to `CC1CCC(C(C)C)C(O)C1` (single isomer, unassigned; (-)) [(-)-Menthol], for which the Euclidean distance in assay [1] came out at 0.7; in assay [2], 0.703; in assay [3], 0.797; in assay [4] it was 0.699; in assay [5] it was 0.955.

As to `Cc1c(C)c2c(c(C)c1O)CC[C@@](C)(CCC[C@H](C)CCC[C@H](C)CCCC(C)C)O2` [Vitamin E], the Euclidean distance in assay [1] amounted to 0.972; in assay [2], 1.04; in assay [3] it was 0.892; in assay [4] it was 0.644; in assay [5], 1.43.

Consider `Nc1nc(N)nc(-c2cc(Cl)ccc2Cl)n1` [Irsogladine], for which the Euclidean distance in assay [1] was determined as 1.09; in assay [2], 1.05; in assay [3], 0.809; in assay [4], 0.613; in assay [5], 1.41.

For `CC(C)(Cc1ccc2ccccc2c1)NC[C@@H](O)COc1cccc(Cl)c1C#N`, the Euclidean distance was found to be 1.35 in assay [1]; 1.64 in assay [2]; 1.06 in assay [3]; 1.77 in assay [4]; 1.45 in assay [5].

On to `C[C@]12C=CC(=O)C=C1CC[C@H]1[C@@H]3C[C@@H](O)[C@](O)(C(=O)CO)[C@@]3(C)C[C@H](O)[C@@]12F` [Triamcinolone], for which the Euclidean distance in assay [1] was 0.975; in assay [2], 1.88; in assay [3] it was 1.81; in assay [4] it was 1.35; in assay [5] it was 1.94.

`CN[C@@H]1CCc2[nH]c3ccc(C(N)=O)cc3c2C1` [Frovatriptan Succinate]: the Euclidean distance in assay [1] came to 1.33; in assay [2], 0.718; in assay [3], 0.896; in assay [4] it was 0.505; in assay [5], 1.29.

Consider `CC[C@H](C)[C@H](N)C1=N[C@H](C(=O)N[C@@H](CC(C)C)C(=O)N[C@H](CCC(=O)O)C(=O)N[C@H](C(=O)N[C@H]2CCCCNC(=O)[C@H](CC(N)=O)NC(=O)[C@@H](CC(=O)O)NC(=O)[C@H](Cc3cnc[nH]3)NC(=O)[C@@H](Cc3ccccc3)NC(=O)[C@H]([C@@H](C)CC)NC(=O)[C@@H](CCCN)NC2=O)[C@@H](C)CC)CS1` [Bacitracin], for which the Euclidean distance in assay [1] was 1.65; in assay [2], 1.13; in assay [3] it was 0.901; in assay [4], 0.726; in assay [5], 1.22.

On to `CCc1nc(N)nc(N)c1-c1ccc(Cl)cc1` [Pyrimethamine], for which the Euclidean distance in assay [1] turned out to be 1.19; in assay [2], 3.4; in assay [3], 0.96; in assay [4], 1.83; in assay [5], 2.25.

Consider `O=C(/C=C/C=C/c1ccc2c(c1)OCO2)N1CCCCC1` [Piperine], for which the Euclidean distance in assay [1] was 1.7; in assay [2], 0.714; in assay [3] it was 1.06; in assay [4] it was 0.563; in assay [5] it was 1.49.

`Nc1[nH]cnc2ncnc1-2` [Adenine HCl]: the Euclidean distance stood at 1.09 in assay [1]; 0.466 in assay [2]; 1.18 in assay [3]; 0.46 in assay [4]; 1.59 in assay [5].

Consider `CO[C@@]12[C@H](COC(N)=O)C3=C(C(=O)C(C)=C(N)C3=O)N1C[C@@H]1N[C@@H]12` [Mitomycin C], for which the Euclidean distance was 3.14 in assay [1]; 3.37 in assay [2]; 3.89 in assay [3]; 3.46 in assay [4]; 3.61 in assay [5].

`CCCCCCCCCCCCc1ccc(S(=O)(=O)Nc2nncs2)cc1`: the Euclidean distance in assay [1] is 1.69; in assay [2], 1.57; in assay [6], 0.932; in assay [3], 1.16; in assay [5], 1.51.
